From the supplement of paper PMC3334620
Over roughly 33,000 sequences, “E-score (-0.5 to 0.5)” has its median near -0.015; the highest 2% begin near 0.3. What follows is part of a selection rich in the highest values, with near analogues and random picks from the rest.

What follows are sequences tested against T1, Abf1 (UniProt P14164) (assay: PBM E-score (8-mer binding enrichment) (E-score (-0.5 to 0.5)); higher = stronger / more preferred TF binding). Conditions: protein concentration: 200 nM; construct: GST-full length.
T1 sequence: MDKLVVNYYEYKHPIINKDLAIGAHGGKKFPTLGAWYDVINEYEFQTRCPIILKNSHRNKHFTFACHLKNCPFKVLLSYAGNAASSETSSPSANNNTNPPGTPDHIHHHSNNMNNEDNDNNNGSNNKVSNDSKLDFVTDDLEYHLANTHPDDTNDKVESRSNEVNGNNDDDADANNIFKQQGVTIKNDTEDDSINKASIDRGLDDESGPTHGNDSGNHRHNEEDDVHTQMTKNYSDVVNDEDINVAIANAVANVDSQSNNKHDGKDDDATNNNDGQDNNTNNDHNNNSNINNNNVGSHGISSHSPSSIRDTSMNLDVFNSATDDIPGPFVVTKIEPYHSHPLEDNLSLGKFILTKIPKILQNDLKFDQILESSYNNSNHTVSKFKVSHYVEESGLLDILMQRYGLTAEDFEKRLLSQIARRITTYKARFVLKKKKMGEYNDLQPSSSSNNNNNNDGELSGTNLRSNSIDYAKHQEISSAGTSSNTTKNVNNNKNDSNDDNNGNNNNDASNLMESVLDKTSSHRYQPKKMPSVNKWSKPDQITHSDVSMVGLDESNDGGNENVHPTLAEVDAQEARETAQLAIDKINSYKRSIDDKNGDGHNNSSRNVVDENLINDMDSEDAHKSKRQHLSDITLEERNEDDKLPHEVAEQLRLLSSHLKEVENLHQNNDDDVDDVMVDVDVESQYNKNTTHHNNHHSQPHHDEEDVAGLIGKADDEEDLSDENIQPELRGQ
Outline: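 Universal all-10-mer Agilent arrays, double-stranded by primer extension on fresh or once-stripped slides, were probed with about 100-200 nM GST-tagged yeast transcription factors made by PURExpress. Fluorescent anti-GST detected bound protein, and masliner normalised the scans. E-scores from the Universal PBM Analysis Suite were given to each ungapped eight-base word pooled with its reverse complement.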

Sequence | PBM E-score
ATGGAGAA | -0.0924
TACACGGA | 0.329
TGATATAA | 0.281
CCGACACC | -0.195
AGGACGAC | 0.12
GTCGTACA | 0.383
AAGATGAT | 0.304
ATAAATAG | 0.104
TCCGAAGA | -0.0522
ATATCACC | 0.438
ACCTAACC | 0.0492
GCCCTACC | -0.149
ACGATGAC | 0.264
CAATCGTG | 0.122
GATATCAC | 0.414
ATCCCGTA | 0.215
TCGAGCAA | 0.1
CTGATAAC | 0.167
CCCATTTC | -0.182
CAATGATG | 0.106
GAAACGAC | 0.153
TAGTACGA | 0.287
ACCACACA | -0.0452
ATATCGCA | 0.144

Sequence | PBM E-score
CTTAGTGC | -0.0935
CAAGATCA | 0.16
ACGAAACA | 0.245
AGCTAGGG | -0.309
CAAGATGC | 0.148
ACGTATAT | 0.193
CGTTCAGA | 0.0456
ATGTCAGC | 0.0322
ATTATGCG | 0.303
ATGATTGG | -0.094
AGCACTAA | 0.154
GAATCCCA | -0.00947
CCGTGCAG | 0.192
TCAGGACA | 0.156
CCAGTCTA | -0.227
GCGAATGA | 0.173
CGGCATAG | 0.0597
ACTGATGA | 0.19
GGACGTAC | -0.0265
CTCGTGAA | 0.224
CGGCGCCC | -0.143
CGTGACGA | 0.351
CAGTAGGA | -0.109
AACGGACT | -0.0919

Sequence | PBM E-score
CAAGCCCG | -0.172
CGACATCA | 0.315
TATTTCGA | 0.272
ACTTGAAT | 0.0842
GCGAAGAA | 0.148
GCACGTCA | 0.0421
ACGATCAT | 0.222
ACTCATCC | 0.227
CCGGAGCA | -0.291
AGCGATAG | 0.0445
CGCTGCCG | -0.0244
CTAGATCA | 0.161
CCTTAAGC | -0.123
ATATCGTG | 0.318
TAATATAA | 0.196
ATTACGGA | 0.303
TAATGATA | 0.348
CTCGTCAA | 0.0916
CATATTAA | 0.315
ACGATGGG | -0.08
CAGTGACG | 0.239
ACATATCC | 0.236
ACGTATAG | 0.186
CTCCCGGA | -0.117

Sequence | PBM E-score
GAGCCTGA | -0.165
ACTGATAA | 0.126
ACGTTCAA | 0.155
ATTTTACG | 0.322
ATCACTTC | 0.376
TAAAGACA | -0.183
CTACGTAC | 0.297
ACGACATC | 0.303
CTGTCGGA | -0.123
ATGTCAGG | -0.133
ATATCGGG | 0.018
GCCCCTTA | -0.138
AAATGATA | 0.409
CGCCGTAA | 0.0647
CGTATCAG | 0.0845
AACACTCC | -0.121
AATGTCAA | -0.00569
TCGGTGCA | -0.0272
ACGATGCG | 0.07
AGTACTGA | -0.0709
GAACAGTC | -0.0496
CGCCGCCG | -0.223
